According to PubChem BioAssay AID488943 (Broad Institute, 2010):
Results with a measured potency or affinity are listed apart. Calls of active or inactive are those of the source.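 The calls were made as follows: active = compounds with a fitted half-maximal inhibitory dose at or below ten times their top tested dose; inconclusive = flat curve at 30 to 70% inhibition, or poor fit; inactive = the rest.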

Experiment: C. albicans growth inhibition with fluconazole – CaCi-2 strain, Alamar Blue, dry powder, set 4, dose response (AID 488943)

Row | Structure (SMILES) | outcome
1 | O=S(=O)(c1ccc(Cl)cc1)N1CCN(c2ccnc3cc(Cl)ccc23)CC1 | inactive
2 | Cc1cc(N2CCN(C(=O)c3ccc(Cl)cc3)CC2)c2ccccc2n1 | inactive
3 | O=C(c1ccc(Cl)cc1)N1CCNCC1 | inactive
4 | CC(C)C(=O)N1CCN(c2ccnc3cc(Cl)ccc23)CC1 | inactive
5 | COc1cccnc1N1CCN(C(=O)c2ccc(Cl)cc2)CC1 | inactive
6 | COc1cccc2c(N3CCN(C(=O)c4ccc(Cl)cc4)CC3)cc(C)nc12 | inactive
7 | O=C(c1ccc(Cl)cc1)N1CCCN(c2ccnc3cc(Cl)ccc23)CC1 | inactive
8 | O=C(C1CC1)N1CCN(c2ccnc3cc(Cl)ccc23)CC1 | inactive
9 | O=C(c1ccc(Cl)cc1)N1CCN(c2ccncc2)CC1 | inactive
10 | O=C(c1ccc(Cl)cc1)N1CCN(c2ccnc3ccccc23)CC1 | inactive
11 | COCCC(=O)N1CCN(c2ccnc3cc(Cl)ccc23)CC1 | inactive
12 | CCCCNC(=O)N1CCN(c2ccnc3cc(Cl)ccc23)CC1 | inactive
13 | O=C(c1ccc(Cl)cc1)N1CCN(c2cccc(C(F)(F)F)n2)CC1 | inactive
14 | O=C(c1ccc(Cl)cc1)N1CCN(c2cc(C(F)(F)F)nc3ccccc23)CC1 | inactive
15 | CCCC(=O)N1CCN(c2ccnc3cc(Cl)ccc23)CC1 | inactive
16 | Cc1cccc(N2CCN(C(=O)c3ccc(Cl)cc3)CC2)n1 | inactive
